Data published in PubChem BioAssay AID623994 (NMMLSC, 2012).
Results with a measured potency or affinity are listed apart. A number with no mark means an inactive call. Calls of active or inactive are those of the source.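 The calls were made as follows: active = compounds whose fitted concentration for half the maximal dye retention is below 100 µM; inactive = the rest.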

The molecules below were run against Multidrug resistance protein CDR2 (Candida albicans (strain SC5314 / ATCC MYA-2876)) (UniProt P78595) (assay: blockers of Nile Red efflux by Candida CDR2 – S. cerevisiae AD1-8u, singleplex, Cherry Pick2 set, dose response (AID 623994)). Conditions: S. cerevisiae AD1-8u expressing CaCDR2, Nile Red efflux; series mostly up to 100 µM; Nile Red retention, efflux inhibition: at the top concentration.
Multidrug resistance protein CDR2 (Candida albicans (strain SC5314 / ATCC MYA-2876)), sequence (P78595 whole entry, looked up): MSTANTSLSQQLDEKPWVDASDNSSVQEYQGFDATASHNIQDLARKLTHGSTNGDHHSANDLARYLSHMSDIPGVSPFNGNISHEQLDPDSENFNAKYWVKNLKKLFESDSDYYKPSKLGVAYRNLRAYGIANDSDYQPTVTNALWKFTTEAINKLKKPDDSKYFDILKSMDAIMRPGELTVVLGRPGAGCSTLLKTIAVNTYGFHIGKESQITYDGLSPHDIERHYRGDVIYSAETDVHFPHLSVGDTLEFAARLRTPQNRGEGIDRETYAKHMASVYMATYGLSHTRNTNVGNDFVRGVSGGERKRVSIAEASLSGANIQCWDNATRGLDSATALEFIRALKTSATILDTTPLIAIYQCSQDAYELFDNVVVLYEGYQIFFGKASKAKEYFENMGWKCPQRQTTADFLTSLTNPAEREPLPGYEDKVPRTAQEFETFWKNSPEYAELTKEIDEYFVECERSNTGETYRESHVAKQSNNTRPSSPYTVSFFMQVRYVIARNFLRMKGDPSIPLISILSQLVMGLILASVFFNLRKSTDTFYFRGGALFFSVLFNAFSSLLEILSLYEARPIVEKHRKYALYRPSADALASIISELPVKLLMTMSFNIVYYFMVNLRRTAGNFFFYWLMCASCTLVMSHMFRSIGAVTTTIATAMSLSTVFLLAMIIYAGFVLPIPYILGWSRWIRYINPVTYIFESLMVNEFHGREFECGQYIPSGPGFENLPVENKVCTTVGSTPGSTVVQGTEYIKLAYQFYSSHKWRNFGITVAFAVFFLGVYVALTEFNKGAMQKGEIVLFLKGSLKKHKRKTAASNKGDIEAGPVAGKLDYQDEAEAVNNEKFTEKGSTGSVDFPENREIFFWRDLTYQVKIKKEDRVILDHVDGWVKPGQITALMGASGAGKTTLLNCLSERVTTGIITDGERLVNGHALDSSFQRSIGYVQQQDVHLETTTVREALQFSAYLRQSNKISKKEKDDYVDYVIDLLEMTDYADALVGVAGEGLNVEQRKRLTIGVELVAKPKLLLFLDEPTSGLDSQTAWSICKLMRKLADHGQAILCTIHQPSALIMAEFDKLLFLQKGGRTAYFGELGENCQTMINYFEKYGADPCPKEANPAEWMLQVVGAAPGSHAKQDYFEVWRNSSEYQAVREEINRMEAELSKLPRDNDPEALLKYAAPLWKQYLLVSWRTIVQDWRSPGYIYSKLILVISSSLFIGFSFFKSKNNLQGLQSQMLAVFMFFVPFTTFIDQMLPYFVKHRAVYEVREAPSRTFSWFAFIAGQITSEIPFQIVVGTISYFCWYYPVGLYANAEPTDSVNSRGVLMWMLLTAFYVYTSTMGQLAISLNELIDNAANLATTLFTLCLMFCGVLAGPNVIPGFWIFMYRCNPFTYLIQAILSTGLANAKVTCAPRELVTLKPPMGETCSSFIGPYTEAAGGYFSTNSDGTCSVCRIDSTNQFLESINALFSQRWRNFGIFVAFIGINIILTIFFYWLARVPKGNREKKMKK

| SMILES | Nile Red retention, efflux inhibition [%] | outcome |
| --- | --- | --- |
| COc1ccc2c(c1)OC[C@H]1[C@H]2N2C(=O)c3ccc(C)cc3NC(=O)[C@@]2(C)[C@H]1c1ccccc1 | -0.7 | – |
| NS(=O)(=O)c1ccc(N2N=C(c3ccccc3)CC2c2cccc(Br)c2)cc1 (stereo unspecified) | -8.65 | – |
| CN1Cc2cc(C(=O)c3ccccc3O)cnc2NC1=O | -4.73 | – |
| Cc1ccc(CN2C(=O)C(CC(C)C)Nc3ncnc(N4CCN(c5ccccc5)CC4)c32)cc1 (stereo unspecified) | -1.82 | – |
| COc1ccc(-c2c[n+](CC(=O)N3c4ccccc4Sc4ccccc43)c3n2CCC3)cc1 | -5.85 | – |
| COc1ccc(CNC(=O)C(C#N)c2nc3ccccc3nc2N2CCN(C)CC2)cc1 (stereo unspecified) | – | inactive |
| Cc1ccc(C)c(N2CCN(C(=O)C3CCCN(c4ncnc5c4nc4n5CCCCC4)C3)CC2)c1 (stereo unspecified) | 223 | – |
| COc1ncccc1C(=O)NC1CCCc2c1cnn2-c1cc(C)cc(C)c1 (stereo unspecified) | -1.59 | – |
| COc1ccc(O)c(C(=O)c2cnc3c(c2)CN(C)C(=O)N3)c1 | -9.23 | – |
| CC(C)C(=O)N1CCC2(CC1)Oc1ccc(Cl)cc1C(=O)C21CC(c2ccc(Cl)cc2)=NO1 (stereo unspecified) | -1.31 | – |
| NS(=O)(=O)c1ccc(N2N=C(c3ccccc3)CC2c2ccccc2)cc1 (stereo unspecified) | -3.96 | – |
| OCCN1CCN(CC/C=C2/c3ccccc3Sc3ccc(C(F)(F)F)cc32)CC1 | 27.4 | – |
| CCCCN1Cc2cc(C(=O)c3cc(F)ccc3O)cnc2NC1=O | – | inactive |
| COc1ccc(OC)c2sc(NC(=O)c3ccc(Br)s3)nc12 | -1.59 | – |
| O=C(C[n+]1cc(-c2ccc(Cl)cc2)n2c1CCC2)N1c2ccccc2Sc2ccccc21 | 9.2 | – |
| COc1ccc(CN2C(=O)C(C)Nc3ncnc(N4CCN(c5ccccc5)CC4)c32)cc1 (stereo unspecified) | 0.28 | – |
